Bioassay records deposited in PubChem BioAssay by several laboratories.
CYP2C19 activ: increases human CYP2C19 enzyme activity | P33261 | AID 1025 | activation factor at 5 µM | recombinant CYP2C19, luciferin-H EGE luminescence; hits give high values; 0 = fully inhibited enzyme, 1 = untreated enzyme | 96,000 tested, under 10 active;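 active = activation factor of at least 2 at 5 µM in the primary screen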;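 also: 0 = wells with 2.5 mM tranylcypromine and 1 = vehicle-only wells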
cytoskel mod: alters cytoskeleton assembly in HUVEC cells. HUVEC TNFa F-actin phalloidin imaging, high content. inhibition, % at 2 µM. 91,000 tested, 0.18% active;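 active = inhibition above the batch mean plus 3 SD and confirmed as a hit by visual image inspection, cut at about 30% in these data, passing the limit was not always enough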
E-sel TNF inh: TNF alpha driven E-selectin expression inhibition; HUVEC TNFa-induced E-selectin immunofluorescence, high content; inhibition, % at 2 µM; 120,000 tested, 0.71% active; AID 1246;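 active = inhibition above the batch mean plus 3 SD, and confirmed as a hit on visual image review, cut at about 43% in these data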;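 also: 0% = TNF-stimulated DMSO wells and 100% = unstimulated control wells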
CYP2C9 activ: increases human cytochrome P450 2C9 activity | 96,000 tested, 1.4% active | recombinant CYP2C9, luciferin-H conversion, luminescence; hits give high values; factor 1 = untreated enzyme, 0 = blocked | activation factor at 5 µM;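 active = activation factor of 2 or more for CYP2C9 at a 5 µM dose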;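 also: 0 = sulfaphenazole-blocked wells and 1 = vehicle-only wells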
Target sequence (P11712 whole entry, looked up): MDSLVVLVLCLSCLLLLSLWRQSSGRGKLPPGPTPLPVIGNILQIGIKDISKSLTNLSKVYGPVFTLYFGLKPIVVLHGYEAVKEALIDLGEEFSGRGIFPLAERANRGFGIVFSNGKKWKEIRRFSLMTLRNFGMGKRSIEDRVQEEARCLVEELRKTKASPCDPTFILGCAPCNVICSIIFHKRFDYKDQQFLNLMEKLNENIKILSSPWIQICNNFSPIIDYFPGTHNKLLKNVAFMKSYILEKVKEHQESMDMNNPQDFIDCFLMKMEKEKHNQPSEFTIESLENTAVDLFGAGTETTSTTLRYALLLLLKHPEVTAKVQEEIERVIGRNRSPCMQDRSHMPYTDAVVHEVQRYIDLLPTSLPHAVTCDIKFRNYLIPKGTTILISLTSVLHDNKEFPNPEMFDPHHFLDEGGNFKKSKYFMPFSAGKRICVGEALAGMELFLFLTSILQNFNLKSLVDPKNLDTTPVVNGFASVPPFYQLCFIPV
CYP2C19 inhib: human CYP2C19 inhibition; P33261; CYP2C19 Supersomes, luciferin-H EGE luminescence, 30 min; inhibition, % at 5 µM; 96,000 tested, 21% active;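 active = CYP2C19 inhibition above a set limit at 5 µM in the primary screen, cut at about 50% in these data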;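 also: plate controls were negative control wells for no effect and 2.5 mM tranylcypromine positive control for full effect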
CYP2C9 inhib: inhibitors of human CYP2C9; P11712; CYP2C9 Supersomes, luciferin-H conversion, luminescence; inhibition, % at 5 µM; 96,000 tested, 20% active; AID 777;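 active = blocking of liver enzyme CYP2C9 beyond about 50% at 5 µM, limit read from the data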
Active calls of the source: *; ? = inconclusive; . = not tested or not shown. Rows were chosen to be rich in hits. Some 22% of all compounds tested hit in one or more screens of this group.

SMILES | CYP2C19 activ | cytoskel mod | E-sel TNF inh | CYP2C9 activ | CYP2C19 inhib | CYP2C9 inhib
Cc1ccc(S(=O)(=O)N(CC(=O)N/N=C/c2ccco2)Cc2ccccc2)cc1 | 0.6 | 7.8 | -9.7 | 0.6 | 35.5 | 41.6
Cc1ccccc1NC(=O)N1CCc2ccccc2C1 | . | . | -17.4 | . | . | .
CS(=O)(=O)N1CCCC(C(=O)NCCN2CCC(Cc3ccccc3)CC2)C1 (stereo not drawn) | 0.4 | -30.0 | . | 1.1 | 64.2* | -7.0
CCOc1ccc(OCC)c(NC(=O)CN2CCN(c3cccc(C)c3C)CC2)c1 | . | . | -94.8 | . | . | .
Cc1cc(=O)oc2cc(OC(C)C(=O)Nc3nccs3)ccc12 (stereo not drawn) | 0.2 | 7.0 | -3.5 | 0.2 | 81.0* | 79.8*
Nc1nc(SCC(=O)Nc2ccc(Br)cc2F)n[nH]1 | 0.1 | 15.2 | -23.6 | 0.5 | 93.4* | 49.1
O=C(O)Cn1cnc2scc(-c3cccs3)c2c1=O | . | . | -2.9 | . | . | .
CCOC(=O)C1=C(CSc2nc(C)ccc2C#N)OC(N)=C(C#N)C1c1cccc(OC)c1OC (stereo not drawn) | 0 | 13.2 | 5.0 | 0 | 96.8* | 96.8*
CCCCN1CN(S(=O)(=O)c2cccs2)c2nc3ccccc3nc21 | 1 | -0.3 | -28.6 | 1 | 1.9 | -1.7
CCN(CC)C(=O)CSc1nc2ccccc2c(=O)n1-c1cccc(OC)c1 | 0.7 | 7.6 | 9.1 | 0.3 | 33.3 | 71.4*
COc1cc(S(=O)(=O)N2CCN(Cc3ccc4c(c3)OCO4)CC2)c(C)cc1C | 0.7 | . | -26.3 | 1 | 32.1 | -2.2
CC(C)OCCCNS(=O)(=O)c1ccc2c(c1)OCCO2 | 0.2 | -4.5 | -0.9 | 2.2* | 77.2* | -124.4
COC(=O)Cc1c(O)ccn(Cc2ccc(Cl)c(Cl)c2)c1=O | . | . | -69.1 | . | . | .
O=C(COc1ccc2ccccc2c1)NC1=NCCS1 | 0.4 | 19.3 | 0.5 | 1.6 | 64.8* | -59.0
C=CCn1c(SCC(=O)N2CCN(C(=O)c3ccco3)CC2)nc2sc(CC)cc2c1=O | 0.1 | -13.6 | -15.4 | 0 | 90.3* | 99.1*
COc1ccc2cc(C(c3nnnn3CCc3ccccc3)N3CCCC(C)C3)c(=O)[nH]c2c1 (stereo not drawn) | 0.9 | 21.3 | 23.9 | 0.8 | 12.5 | 25.0
O=C(C1CC1)N1CCN=C1SCc1cccc(C(F)(F)F)c1 | 0 | -21.0 | . | 0.3 | 95.2* | 70.1*
COC(=O)Nc1nnc(CCc2ccccc2)s1 | 0.8 | 3.8 | 6.2 | 1 | 15.5 | 1.6
Cn1cc(C(=O)NCc2ccc(F)cc2)c(=O)c2cc(S(=O)(=O)N3CCCCC3)ccc21 | . | . | -6.8 | . | . | .
CCN(CCCNC(=O)C1CCN(S(=O)(=O)c2cnc[nH]2)CC1)c1cccc(C)c1 | 0.2 | -2.2 | . | 0.1 | 77.7* | 87.7*
COc1ccc(CN(CC2CCCO2)S(=O)(=O)c2ccc(C(=O)O)cc2)cc1OC (stereo not drawn) | 1.1 | 7.9 | . | 1.1 | -12.9 | -11.6
N#CC1=C2SCC(O)(c3ccccc3)N2C(=O)CC1c1ccccc1 (stereo not drawn) | 0 | -6.5 | . | 0 | 97.6* | 99.2*
CN(Cc1ccccc1)Cc1nc2c(c(=O)n(C)c(=O)n2C)n1CCc1ccccc1 | . | -5.5 | 10.0 | . | . | .
CC(=O)NC1CC2CCCC(C1)N2S(=O)(=O)c1ccccc1 (stereo not drawn) | 0.5 | 13.7 | 18.6 | 1.4 | 50.3* | -42.9
Cc1cc(C(=O)OCC(=O)NCCCN2CCCC2=O)c2ccccc2n1 | 1 | -4.2 | . | 1 | 0.1 | -4.1
SMILES | CYP2C19 activ | cytoskel mod | E-sel TNF inh | CYP2C9 activ | CYP2C19 inhib | CYP2C9 inhib
Cc1ccc(-c2nnc(-c3ccccc3)o2)cc1 | . | -8.6 | 11.2 | . | . | .
COc1ccc(-c2coc3cc(OC)cc(O)c3c2=O)cc1 | 1 | -5.7 | 9.0 | 1.1 | 4.3 | -10.0
C/C(=N\O)C(=O)OC1CC(C)CCC1C(C)C (stereo not drawn) | 0 | . | . | 0 | 95.7* | 96.4*
Cc1ccc(C(=O)NC(N2CCCC2)C(Cl)(Cl)Cl)cc1 (stereo not drawn) | 0.3 | 5.1 | -41.3 | 0.9 | 69.0* | 12.5
CC(=O)OC(C(=O)NCc1ccco1)c1cccnc1 (stereo not drawn) | 1.1 | -12.0 | ? | 1.2 | -13.0 | -21.6
COc1cccc(-c2cc(C(=O)NC3CCCC3)no2)c1 | 0.2 | 10.9 | 2.7 | 1.9 | 80.3* | -91.8
Cc1ccc2c(CN3C(=O)NC(C)(c4ccc5c(c4)OCO5)C3=O)cc(=O)oc2c1 (stereo not drawn) | 0.1 | -14.5 | 44.5 | 0 | 92.3* | 98.3*
CCCCn1c(CN(C)Cc2ccccc2)nc2c1c(=O)n(C)c(=O)n2C | 0.4 | 6.2 | -1.6 | 0 | 55.1* | 98.1*
Cc1cccc(S(=O)(=O)N2CN(Cc3ccco3)c3nc4ccccc4nc32)c1 | 0.2 | 37.1 | -55.6 | 0.4 | 79.0* | 60.9*
Cc1cc(=S)cc(C)n1CCCO | 0.9 | -0.1 | . | 0.9 | 5.1 | 10.0
COc1ccc(NC(=O)CCN2CCN(S(=O)(=O)c3ccc(Cl)cc3)CC2)cc1 | 0.3 | 15.5 | 8.1 | 0.2 | 70.7* | 75.1*
CC(=O)OC1CCC2(C)C(COc3ccc4ccc(=O)oc4c3)C(C)(O)CCC2C1(C)C (stereo not drawn) | 0.8 | -6.4 | -14.5 | 0.5 | 21.3 | 52.8*
O=C(NN(C(=O)C1CC1)c1nc2ccccc2s1)C1CC1 | . | . | 7.7 | . | . | .
Nc1nc(-c2ccc(Cl)cc2)c(N=Nc2ccc(S(=O)(=O)N3CCOCC3)cc2)s1 | . | . | -2.3 | . | . | .
CCc1ccc(NC(=O)N(CCN2CCOCC2)Cc2ccc3c(c2)CCCN3CC)cc1 | 0.7 | 8.5 | 31.0 | 0.8 | 27.5 | 24.4
COc1ccc(C2N(c3ccc(OC)cc3)C(=O)C3CCCN32)cc1 (stereo not drawn) | 0.9 | -1.9 | 9.7 | 0.6 | 9.9 | 40.0
O=C(Cn1cnc2c(nnn2-c2ccccc2)c1=O)N1CCOCC1 | 1.2 | -3.2 | . | 1.1 | -19.8 | -13.6
Cc1c(Cl)cccc1NC(=O)C1NC(=O)CC1c1ccccc1 (stereo not drawn) | 0.2 | 16.4 | . | 0.5 | 80.6* | 45.5
COc1ccc(C2C=C(c3ccccc3)Nc3ncnn32)cc1 (stereo not drawn) | 0.9 | 22.0 | 2.3 | 1.1 | 14.1 | -6.2
CCOC(=O)C1=C(C)N(C2CCCCC2)C(=O)C1 | 0.1 | 7.2 | . | 0.6 | 94.0* | 41.4
COc1ccc(CCCc2nnc(SCC(=O)Nc3ncc(C)s3)o2)cc1 | 0.7 | -28.7 | 17.0 | 0.5 | 32.9 | 48.5
CCOC(=O)C1=C(N)Oc2cc(O)ccc2C1c1cccnc1 (stereo not drawn) | 0.1 | 2.5 | -2.5 | 0.1 | 89.2* | 90.5*
COc1ccc2cc(C(=O)NC3CCCCC3)c(=O)oc2c1 | 0 | -20.3 | 3.2 | 0.3 | 95.6* | 70.5*
O=c1c(/C=N/O)c(Nc2ccccc2)nc2ccccn12 | 0.8 | 6.6 | . | 0.5 | 19.5 | 50.1*
CCC(C)Sc1nnc(CSc2nc(C)cc(C)n2)n1C (stereo not drawn) | . | . | 26.4 | . | . | .
SMILES | CYP2C19 activ | cytoskel mod | E-sel TNF inh | CYP2C9 activ | CYP2C19 inhib | CYP2C9 inhib
COc1ccc(N(Cc2ccccc2)C(=O)c2ccccc2[N+](=O)[O-])cc1 | 0.4 | 21.3 | 7.5 | 0.8 | 60.8* | 18.6
O=C(CN(Cc1cccs1)C(=O)CSc1nnc(COc2ccccc2)o1)NC1CCCCC1 | . | 15.9 | -2.6 | . | . | .
Cc1ccc2[nH]c3c(N4CCOCC4)ncnc3c2c1 | 0.9 | -14.0 | 7.5 | 0.7 | 11.7 | 33.3
CC1CCCCC1NC(=O)CCn1c(=O)oc2ccccc21 (stereo not drawn) | . | -9.3 | -0.6 | . | . | .
O=C1CN(C(=O)COC(=O)C2CCN(S(=O)(=O)c3ccccc3C(F)(F)F)CC2)c2ccccc2N1 | 0.4 | 2.3 | 10.4 | 1.5 | 57.1* | -51.4
COc1ccc(OCC(=O)N2CCN(C(=O)COc3ccc(Br)cc3)CC2)cc1 | 0.4 | . | -8.2 | 0.5 | 64.5* | 46.0
